Compound activity (PubChem BioAssay)
This is a sample that favours compounds with a hit; in the whole collection about 1.3% have one here.
LAP4 TOR yeast – yeast TOR pathway LAP4-GFP modulation; AID 2023; actives 0.34% (n = 320,000); GFP response vs DMSO, % at 10 µM; S. cerevisiae LAP4-GFP multiplex, flow cytometry GFP, 3 h; median GFP as percent of DMSO wells;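 active = GFP response vs DMSO above a set limit, about the screen mean plus 3 SD, cut at about 150% in these data; inconclusive = under 70 cell events counted for the yeast strain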
CIT2 TOR yeast – alters CIT2-GFP fluorescence in TOR pathway yeast screen | S. cerevisiae CIT2-GFP strain, flow cytometry, 3 h; 100 means same as DMSO wells | GFP response vs DMSO, % at 10 µM | actives 0.065% (n = 320,000);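 active = GFP response relative to DMSO above a set limit, near the screen mean plus 3 SD, cut at about 150% in these data; inconclusive = Fewer than 70 cells measured for a yeast strain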;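 note: ratio of well median GFP fluorescence to mean of DMSO wells on the plate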
Efflux pump inh – blocks antifungal efflux pumps in multiplex yeast assay | actives 0.44% (n = 330,000) | S. cerevisiae Candida pump triplex, Nile Red efflux | inhibition, % at 10 µM;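 active = plate passing quality check with inhibition over a set limit, or well fluorescence over plate mean plus 4 SD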;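 note: Nile Red retained in pooled yeast measured as flow cytometry median fluorescence; 0% = buffer negative control and 100% = Enniatin B positive control; higher means more Nile Red kept so more efflux inhibition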
AGP1 TOR yeast – yeast TOR pathway AGP1-GFP modulation | S. cerevisiae AGP1-GFP multiplex flow cytometry, 3 h; GFP as percent of DMSO wells | GFP response vs DMSO, % at 10 µM | actives 0.02% (n = 320,000) | AID 2066;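 active = GFP response relative to DMSO above a set limit, near screen average plus 3 SD, cut at about 150% in these data; inconclusive = fewer than 70 cells counted for the yeast strain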;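 note: median GFP channel fluorescence of the gated AGP1 strain per well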
RPL19A-GFP yeast – alters RPL19A-GFP fluorescence in TOR pathway yeast screen; S. cerevisiae RPL19A-GFP strain, flow cytometry, 3 h; active compounds read low; percent response vs DMSO, % at 10 µM; actives 0.3% (n = 330,000);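 active = percent response vs DMSO below 50%; inconclusive = fewer than 70 events counted for the yeast strain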;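 note: median channel GFP fluorescence of the barcoded RPL19A-GFP strain; ratio of sample median GFP to plate DMSO average so 100% = DMSO; lower means less RPL19A-GFP as with rapamycin TOR inhibition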
MEP2 TOR yeast – modulators of TOR pathway MEP2-GFP in S. cerevisiae. GFP response vs DMSO, % at 10 µM. AID 2016. S. cerevisiae MEP2-GFP strain, flow cytometry GFP, 3 h; 100% = DMSO control level. actives 0.51% (n = 330,000);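 active = GFP response versus DMSO above a set limit, roughly screen mean plus 3 SD, cut at about 180% in these data; inconclusive = fewer than 70 cells counted for a yeast strain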;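 note: median GFP fluorescence of the barcode-gated MEP2-GFP cells per well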
An asterisk follows results filed as active; ? = inconclusive; / = not tested or not shown; [ ] = remark or other dose.

SMILES	LAP4 TOR yeast	CIT2 TOR yeast	Efflux pump inh	AGP1 TOR yeast	RPL19A-GFP yeast	MEP2 TOR yeast
CCc1ccc(CC2(O)CC(C)N(C)CC2C)cc1 (stereo not given)	104.2	99.8	-0.5	102.1	102.5	101.6
NC(=O)c1c(NC(=O)Cn2nc(C(=O)O)c3ccccc3c2=O)sc2c1CCC2	90.7	87.7	0.1	100.9	92.3	98.2
COc1cc2cc(C(N)=O)c(N)nc2cc1OC	97.4	?	-0.2	?	44.0*[may fluoresce violet]	215.6*[may fluoresce violet]
CCN1C(=O)[C@H]2[C@@H](c3ccc(-c4cccc(Cl)c4)cc3)N[C@@](Cc3ccccc3)(C(=O)OC)[C@H]2C1=O	138.4	99.4	0.0	93.4	100.7	101.7
CCCC(=O)N1CCN(c2nc3ccccc3s2)CC1	90.6	92.2	-0.1	89.2	88.7	90.3
C=CCN1C(=O)C2C(C(=O)NC)C3(C)C=CC2(O3)C1C(=O)NCc1ccc(OC)cc1 (stereo not given)	101.0	?	0.1	?	56.0	519.2*[may fluoresce violet]
N=c1c(C(=O)NCCN2CCOCC2)cc2c(=O)n3ccccc3nc2n1Cc1ccc(F)cc1	79.8	?	0.0	15.0	27.7*[may fluoresce violet]	139.9
O=C(NCCc1ccccc1)C(c1ccc(F)cc1)N(C(=O)c1csnn1)C1CC1 (stereo not given)	57.5	?	0.3	?	28.1*[may fluoresce violet]	201.2*[may fluoresce violet]
O=C(N/N=C/c1c[nH]c2ccccc12)c1cc(Cl)ccc1O	102.3	91.7	0.2	92.3	105.3	111.5
CC1CN(c2nc(-c3ccc(Br)cc3)nnc2-c2ccccc2)CC(C)N1 (stereo not given)	112.6	?	-0.1	/	29.0*[may fluoresce violet]	495.8*[may fluoresce violet]
S=C(Nc1ccc(Cl)cc1)Nc1ccc2cn[nH]c2c1	169.2*	64.7	0.3	74.1	95.1	85.4
Cc1cc(C)c(S(=O)(=O)NC(C)C)c(C)c1-n1cnnn1	94.0	93.4	0.0	/	86.8	92.8
O=c1[nH]c(-c2ccccc2)cs1	104.6	98.6	0.1	101.0	100.8	101.9
C=CCN1CC(=O)N2C(C)c3[nH]c4ccccc4c3C[C@H]2C1=O (stereo not given in full)	64.9	?	0.3	?	51.7	226.2*[may fluoresce violet]
Cc1cnc(C(=O)OC(C)C(=O)c2c(C)[nH]c3ccccc23)cn1 (stereo not given)	125.4	71.5	-0.1	92.0	88.0	86.6
COc1ccc(NC(=O)CSc2n[nH]c(-c3ccccn3)n2)cc1	88.5	?	0.0	?	37.0*[may fluoresce violet]	313.6*[may fluoresce violet]
O=C(c1c(O)cc(O)cc1O)C1c2c(cc(O)c3c2O[C@H](c2ccc(O)cc2)[C@@H](O)C3)OC1c1ccc(O)cc1 (stereo not given in full)	97.8	101.5	-0.2	100.9	97.7	98.5
O=C(C1CCC1)N1CCc2cc(S(=O)(=O)NC3CCCC3)ccc21	109.4	103.5	-0.1	104.1	98.0	97.3
O=[N+]([O-])c1cc(S(=O)(=O)NCCN2CCOCC2)ccc1Cl	95.9	105.3	-0.1	100.7	101.2	107.8
N#CCOc1ccccc1/C=C/c1nc2ccccc2c(=O)[nH]1	60.9	?	-0.1	?	24.4*[may fluoresce violet]	243.0*[may fluoresce violet]
O=C(O)c1ccc2ccc3ccccc3c2c1	139.3	110.3	0.0	103.6	91.0	205.3*
Cc1cc(C)c2nc(NC(=O)C3CSC4(C)CCC(=O)N34)sc2c1 (stereo not given)	98.9	95.4	-0.1	96.6	100.3	97.4
Cc1cccc(C(CC(=O)O)n2cccc2)c1 (stereo not given)	121.4	?	0.1	?	54.7	400.5*[may fluoresce violet]
COc1cccc(N=Nc2ccc3cccnc3c2O)c1	166.4*	146.1	-0.4	104.5	98.7	111.6
O=C(Nc1ccc(Cl)c(Cl)c1)N(CCCN1CCOCC1)Cc1cccnc1	91.5	?	0.1	19.2	49.5*[may fluoresce violet]	179.6*[may fluoresce violet]
SMILES	LAP4 TOR yeast	CIT2 TOR yeast	Efflux pump inh	AGP1 TOR yeast	RPL19A-GFP yeast	MEP2 TOR yeast
CCN(CC)S(=O)(=O)c1ccc(N/N=C/c2cc(OC)c(OC)cc2OC)nc1	87.6	?	0.3	22.1	68.4	201.5*[may fluoresce violet]
Cc1cc(C)c(S(=O)(=O)Nc2ncn[nH]2)c(C)c1	66.2	96.7	-0.1	88.3	108.2	95.6
COc1cccc(NC(=O)C2CCCN2S(=O)(=O)c2ccc3c(c2)n(C)c(=O)c(=O)n3C)c1 (stereo not given)	95.7	103.5	0.1	98.7	97.6	98.7
CC(=O)Oc1c(C)cc(Cl)cc1C(=O)Nc1ccc([N+](=O)[O-])cc1Cl	113.3	153.2*	0.4	99.9	104.3	152.2
O=C(Nc1nccs1)C1CC(=O)N(c2ccccc2)C1 (stereo not given)	93.2	105.9	0.1	96.0	103.6	103.3
O=C(O)CCC(NC(=O)c1cncc(O)c1)C(=O)O (stereo not given)	105.1	101.6	-0.1	98.5	101.9	99.1
CC(C)c1ccc2c(c1)C1(NN=C(c3ccccc3)S1)C(=O)N2 (stereo not given)	171.4*	115.1	-0.2	95.6	93.8	109.3
O=C(COC(=O)Cc1c(F)cccc1Cl)Nc1ccc2[nH]c(=O)[nH]c2c1	90.8	106.8	0.1	100.8	99.1	113.0
COc1cccc(CN(C)C(=O)c2ccc(NC(=O)CC3SC(N4CCCC4)=NC3=O)cc2)c1OC (stereo not given)	101.8	95.2	0.0	101.5	96.1	95.2
Cc1cccc(N2CC(C(=O)NCCC3=CCCCC3)CC2=O)c1C (stereo not given)	92.4	81.0	0.2	86.7	87.2	94.8
Cc1ccc(S(=O)(=O)N(CC(=O)Nc2ccccc2C(=O)O)c2ccccc2C)cc1	104.8	99.2	-0.1	106.9	100.1	101.9
COc1ccccc1Oc1coc2c(CN3CCN(C)CC3)c(O)ccc2c1=O	88.8	?	0.0	?	63.1	224.9*[may fluoresce violet]
O=C(NNC(=O)C1CCCCC1)C(=O)NC1CCCCC1	154.9*	125.7	0.2	106.8	105.5	176.9*
O=C(Cc1cccs1)N1CCN=C1SCc1ccccc1F	101.2	85.5	-0.1	96.7	90.3	89.6
COc1ccc2c(c1)cc(C(=O)N[C@@H](Cc1ccccc1)C(=O)O)n2C	85.7	?	0.0	?	18.1*[may fluoresce violet]	467.4*[may fluoresce violet]
Cc1ccc(S(=O)(=O)N(CC(=O)Nc2cccnc2)c2ccccc2C)cc1	86.2	93.0	-0.1	13.7	72.1	188.5*
C#CCNC(=O)C1=C[C@@H](c2ccc(Br)cc2)[C@H](CCCO)[C@@H](OCC)O1	93.6	102.5	0.0	104.9	96.3	104.7
C/C(=N\NC(=O)COc1ccccc1-c1ccccc1)c1ccccn1	170.9*	104.6	-0.1	94.6	90.1	93.5
CCCCCCCCCCCCCCCC[n+]1ccc(C(N)=O)cc1	111.2	85.7	2.1	94.6	96.3	95.7
Cc1ccc(-c2ccc(/C=N/NC(N)=S)o2)cc1	158.3*	85.1	0.1	82.4	82.1	93.5
CCN(CC)Cc1c(O)ccc2c(=O)c(-c3ccc4c(c3)OCCO4)coc12	85.6	?	0.0	/	38.0*[may fluoresce violet]	182.2*[may fluoresce violet]
O=C(c1ccccc1)N1CCN(C(=O)c2cc3ccccc3oc2=O)CC1	?	?	-0.3	?	28.1*[may fluoresce violet]	?
